Source: PubChem BioAssay
A selection: hits, their analogues and other compounds. The true share with any hit is near 4.8%.
TGFb SMAD3 inh = qHTS for Inhibitors of TGF-b. HepG2 CAGA-GFP TGF-b/SMAD3 reporter, GFP fluorescence, 18 h; TGF-beta stimulated, 500 pg/mL final. Potency, µM (highest dose often 46.1 µM), for inactives: at the highest dose activity, negative = inhibition, actives largely listed as inhibitors. actives 1.2% (n = 410,000). AID 588855, 2011; further: potency means the concentration at half of the fitted maximal effect; on the % scale 0 is the no-effect control and ±100 the full control effect; nearly all actives have a fitted effect of over 65% in size
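Read-out: total well GFP (ex488/em500-530) summed from mean per-cell fluorescence. Cells: HEPG2 CAGA-GFP, 1% FBS DMEM, 18 h at 37 degrees C with 500 pg/mL final TGF-beta. Unstimulated wells served as the full-inhibition control; stimulated DMSO wells = 0%.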
ATXN2 expr inh = Primary qHTS for Inhibitors of ATXN expression. AID 1745845, 2022. actives 0.72% (n = 360,000). Potency, µM (doses to about 57 µM), without a hit: at the highest dose activity change, negative = inhibition, usual class: inhibitors. HEK-293 ATXN2-luciferase reporter, luminescence, 24 h; further: potency means the concentration at half of the fitted maximal effect; on the % scale 0 is the no-effect control and ±100 the full control effect; nearly all actives have a fitted effect of over 55% in size
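qHTS (up to 57 uM final) was run with 24 h compound exposure of reporter cells at 37 °C. Each well was multiplexed: SteadyGlo luminescence measured ATXN2-luciferase expression after a fluorogenic Gly-Phe-AFC viability readout (25 uM final).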
S2 tox = Viability Counterscreen for Primary qHTS for Inhibitors of ATXN expression; S2 cells (HEK-293 line with an ATXN2-luciferase reporter) viability, CellTiter-Fluor protease fluorescence, 24 h; Potency, µM (series often up to 56.7 µM), usual class: cytotoxic; actives 0.49% (n = 400,000); AID 651635, 2014; further: potency means the concentration at half of the fitted maximal effect; nearly all actives have a fitted effect of over 40% in size
DRD3 agonist = qHTS of D3 Dopamine Receptor Agonist: qHTS | D(3) dopamine receptor (Homo sapiens), P35462 | AID 652048, 2013 | max activation, % | D3R DiscoveRx beta-arrestin cells, luminescence, 90 min | actives 0.58% (n = 410,000); in the data active means max activation above about 30%; further: 0% is about no effect
Target sequence (P35462 whole entry, looked up): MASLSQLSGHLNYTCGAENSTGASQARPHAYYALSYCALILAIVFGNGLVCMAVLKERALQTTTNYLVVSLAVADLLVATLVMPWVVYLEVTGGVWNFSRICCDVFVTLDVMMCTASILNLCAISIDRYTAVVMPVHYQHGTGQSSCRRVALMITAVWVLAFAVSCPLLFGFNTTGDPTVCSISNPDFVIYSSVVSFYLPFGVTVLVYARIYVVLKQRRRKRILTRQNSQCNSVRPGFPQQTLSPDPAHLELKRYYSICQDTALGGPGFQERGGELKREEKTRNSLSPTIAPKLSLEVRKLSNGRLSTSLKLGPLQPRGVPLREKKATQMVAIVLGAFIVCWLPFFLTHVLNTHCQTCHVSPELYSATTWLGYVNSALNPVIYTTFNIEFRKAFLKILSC
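Agonist mode: compounds and dopamine controls were applied to plated cells for 90 min at 37 degrees C after an overnight attachment at 1500 cells/well. Luminescent read-out followed 30 - 60 minutes at room temperature with DiscoveRx detection reagent.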
HepG2 tox = qHTS for Inhibitors of TGF-b: Cytotox Counterscreen; Potency, µM (doses to about 46.1 µM), inactives show at the highest dose activity change, negative = cytotoxicity, most hits filed as cytotoxic; actives 0.76% (n = 410,000); HepG2 CAGA-GFP viability, ATP luminescence, 18 h; further: potency means the concentration at half of the fitted maximal effect
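CellTiter-Glo luminescence gave cytotoxicity after 18 hours at 37 degrees C. The cells were HepG2 CAGA-GFP in 1% FBS DMEM, stimulated with 500 pg/mL TGF-beta after compound addition. %Activity was normalised to no-cell wells (complete cell-killing) and DMSO (no toxicity), and curves were fitted and classified.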
D3 antag = qHTS of D3 Dopamine Receptor Antagonist: qHTS; AID 652054, 2013; D3R cells, DiscoveRx beta-arrestin luminescence, antagonist mode; active compounds read low; actives 2.5% (n = 360,000); max response, negative = inhibition, %; D(3) dopamine receptor (Homo sapiens), P35462; in the data active means max response below about -50%; inconclusive means no clear call, values can overlap the other calls; further: on the % scale 0 is the no-effect control and ±100 the full control effect
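Cells expressing the human receptor were seeded at 1500 cells/well, incubated overnight at 37 degrees C in 5% CO2, then exposed to library compounds with dopamine controls for 90 minutes at 37 degrees C before luminescent detection.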
The depositor's hits bear a star; i = inactive; ? = inconclusive; · = not tested or not shown; [ ] = another dose, or the depositor's remark. Unless noted, the call rests on the fitted dose curve; in most records, active means well fitted curve in the direction sought with a large enough effect; inconclusive means small, poorly fitted or top-dose-only effect, or another doubt; inactive means no such curve, though single readings can be large; an effect the other way counts as inactive or inconclusive.

SMILES	TGFb SMAD3 inh	ATXN2 expr inh	S2 tox	DRD3 agonist	HepG2 tox	D3 antag
COc1cc(OC)c(OC)cc1/C=C1/Cc2ccccc2C1=O	29%	·	i	2	10%	15
Cc1ccc(S(=O)(=O)Nc2ccc3c(c2)nc(CCN2CCCC2)n3C)cc1	?	18%	i	-14	-7%	-57*
COc1ccc(S(=O)(=O)Nc2ccc3c(c2)N(C(C)=O)CCC3)cc1F	-47%	·	·	7	-21%	·
Cc1cc(N/N=C/c2ccccc2[N+](=O)[O-])nc(-n2nc(C)cc2C)n1	2.5µM*	?	?	-25	-40%	?
CNC1CCC(N(Cc2cccc(-c3ccncc3)c2)C(=O)c2sc3ccccc3c2Cl)CC1 (stereo unspecified)	·	24µM*	·	·	·	·
COc1ccc(NC(=O)CCn2cnnn2)cc1	2%	9%	i	11	9%	·
CC(NC(=O)/C(C#N)=C/c1ccco1)c1ccccc1 (stereo unspecified)	-27%	-16%	i	9	-16%	3
COC(=O)c1ccc(/C=C/c2ccc3cccc(OC)c3n2)cc1	?	12%	i	31*	-35%	4
Cc1ccnc(NC(c2ccccc2)c2ccc3cccnc3c2O)c1 (stereo unspecified)	?	?	i	13	-10%	-12
COc1ccccc1N1CCN(CCCNC(=O)Cn2ncc3c([nH]c4ccccc43)c2=O)CC1	-2%	-21%	?	-22	-23%	-108*
CC(CC(=O)Nc1ccc(Cl)c([N+](=O)[O-])c1)c1ccccc1 (stereo unspecified)	?	-23%	i	-16	-32%	-57*
Cc1ccc(OCc2nnc(SCC(=O)c3cccs3)n2-c2ccccc2)cc1C	-30%	-11%	i	0	-1%	-53*
CNC(=O)/C(C#N)=C/c1cn(CC(=O)NCc2ccco2)c2ccccc12	2%	-7%[11.3 µM]	?	-6	2%	-3
CCOC(=O)c1c(C)oc2nc(C)nc(NCc3cccc(OC)c3)c12	1%	-1%	i	14	-3%	·
COc1cc(=O)n2c(c1C(=O)NCc1ccco1)CCN(Cc1c(F)cccc1F)CC2	·	·	i	·	·	·
CC(C)OC(=O)C1=CN(C(=O)c2ccc(F)c(F)c2)CC(C)(C)c2c1[nH]c1ccccc21	·	6%	·	·	·	·
COc1cccc(CNC(=O)CN(c2ccc(C(C)C)cc2)S(=O)(=O)c2c(C)n[nH]c2C)c1	16µM*	?	?	3	-3%	·
CCN(CC)S(=O)(=O)c1ccc2c(c1)c(=O)c(C(=O)NCc1ccccc1Cl)cn2C	-40%	-9%	i	-9	5.6µM*	·
CCOC(=O)C1CCCN(CC(=O)Nc2c(F)c(F)c(F)c(F)c2F)C1 (stereo unspecified)	5%	7%	i	-4	2%	-22
CCOc1ccccc1CNC(=O)Cn1nc(C)c2nn(-c3ccc(Cl)cc3)c(C)c2c1=O	-20%	·	·	4	-4%	·
Cc1noc(C)c1CSCC(=O)Nc1nc(-c2ccc(F)c(F)c2)cs1	?	22µM*	?	27	-20%	52
Cc1ccc(CNC(=O)CCNS(=O)(=O)c2ccc(C)cc2)cc1	-5%	3%	i	1	-6%	31
CC(=O)Nc1ccc2nc(NC(=O)CS(=O)(=O)c3ccccc3)sc2c1	11%	5%	i	-6	-18%	12
CCc1c(C)nc2cc(-c3ccc(OC)c(OC)c3)nn2c1N1CCCC1	22µM*	?	?	29	-93%	8
Cc1cc(C)nc(Nc2ccccc2Cl)n1	4%	-15%	i	-15	-2%	-70*
SMILES	TGFb SMAD3 inh	ATXN2 expr inh	S2 tox	DRD3 agonist	HepG2 tox	D3 antag
COc1ccc(-n2nnnc2C(C2CC2)N2CCN(C/C=C/c3ccccc3)CC2)cc1 (stereo unspecified)	?	-20%	?	-3	-19%	-81*
CCC1C/C(=C\c2cc(OC)c(OC)cc2OC)C(=O)/C(=C/c2cc(OC)c(OC)cc2OC)C1 (stereo unspecified)	?	?	?	-6	8.9µM*	-20
COC(=O)CSC1=C(C#N)C(=O)NC(c2ccccc2)S1 (stereo unspecified)	-3%	11%	i	-2	1%	-74*
CC[C@H](C)[C@@H]1NC(=O)[C@H]([C@@H](C)CC)NC(=O)[C@@H](CC(C)C)NC(=O)[C@H](Cc2ccccc2)NC(=O)[C@H](Cc2ccccc2)NC(=O)[C@@H]2CCCN2C(=O)[C@@H]2CCCN2C(=O)[C@H](C(C)C)NC(=O)[C@H](CC(C)C)NC1=O	-8%	?	28µM*	-3	-3%	23
CNc1ccc(C(=O)Oc2cc(O/N=[N+](\[O-])N(C)C)c([N+](=O)[O-])cc2[N+](=O)[O-])cc1	-11%	·	·	·	-1%	·
Cn1c(=O)c(Cc2ccccc2)c(O)c2ccccc21	2%	-4%	i	-5	-4%	-4
CCc1ccc(CNCc2c(C(=O)O)n(Cc3ccc(C)cc3)c3cc(C)ccc23)cc1	16µM*	-10%	·	-10	18µM*	·
CN(C)c1cccc(C(=O)Nc2ccc3nc4n(c(=O)c3c2)CCCCC4)c1	-20%	-26%	?	-2	-46%	-61*
COc1ccc(-c2cc3ccccc3[nH]2)cc1	1%	49%	i	1	9%	-3
CCN(C(=O)CSc1nc(-c2ccccc2)no1)c1cccc(C)c1	?	?	?	10	-90%	·
CCOC(=O)Cn1c(=N)n(CCOc2ccc3ccccc3c2)c2ccccc21	11µM*	-23%	?	1	-100%	18
O=C(NC1CCSc2ccccc21)c1ccc([N+](=O)[O-])cc1 (stereo unspecified)	-3%	3%	i	-12	2%	8
Cn1nnnc1Sc1ncnc2scc(-c3ccc[nH]3)c12	?	10µM*	?	·	-111%	·
CC(=O)Nc1ccc(S(=O)(=O)NC2=C(N3CCN(c4ccc(F)cc4)CC3)C(=O)c3ccccc3C2=O)cc1	11µM*	-15%	?	-1	-96%	3
Cc1ccc(-n2ncc3c(N(C)Cc4ccccc4)ncnc32)cc1	14%	146%	i	6	7%	·
Oc1ccc(-c2nc(-c3ccccc3)c(-c3ccc(Br)cc3)[nH]2)cc1	?	?	?	-26	-111%	·
CCN1CCN(C(=O)c2ccc3c(c2)N(Cc2ccc(F)cc2)C(=O)c2ccccc2S3(=O)=O)CC1	·	·	·	-23	-9%	·
Clc1ccccc1CN1CCN(CCCc2ccccc2)CC1	-21%	-26%	i	-20	-2%	-79*
COc1ccc(Cl)cc1NC(=S)NNC(=O)C1(C)CC1(Cl)Cl (stereo unspecified)	20µM*	-11%	i	4	-42%	-24
